# Results reported in the supplement of paper PMC6897291.
# Counter-ions that a name gives are not always drawn.
# Columns and labels:
# RIVA [1] = test: growth inhibition by drug plus 177Lu-lilotomab satetraxetan (1 - RLU/untreated control) (fraction); higher = stronger inhibition; details: 177Lu-lilotomab satetraxetan 0.5 ug/ml
# Method in brief: (§1)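 A radiolabelled anti-CD37 antibody conjugate (~600 MBq/mg) was applied for 18 h at 0.5 µg/ml to RIVA and 1 µg/ml to U-2932 cells, with untreated cells run alongside. All cells were washed and seeded at 3,000 cells/well onto library-printed plates at 10/100 nM (RIVA) or 10/1,000 nM (U-2932). Growth inhibition was based on RealTime-Glo luminescence compared with untreated no-drug wells. Daily reads began on day 3 after 1 h at 37°C, with each value being 1 − RLU/mean of the 48 such wells on that plate.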
# U-2932 [2] = test: growth inhibition by drug alone (1 - RLU/untreated control) (fraction); higher = stronger inhibition; details: 177Lu-lilotomab satetraxetan 0 ug/ml
# Method in brief: as §1
# RIVA [3] = test: as above; details: 177Lu-lilotomab satetraxetan 0 ug/ml
# Method in brief: as §1
# U-2932 [4] = test: growth inhibition by drug plus 177Lu-lilotomab satetraxetan (1 - RLU/untreated control) (fraction); higher = stronger inhibition; details: 177Lu-lilotomab satetraxetan 1 ug/ml
# Method in brief: as §1
Structure (SMILES),"growth inhibition by drug plus 177Lu-lilotomab satetraxetan (RIVA [1]; 100 nM, time (day): 5)","growth inhibition by drug plus 177Lu-lilotomab satetraxetan (RIVA [1]; 100 nM, time (day): 6)","growth inhibition by drug alone (U-2932 [2]; 10 nM, time (day): 3)","growth inhibition by drug alone (U-2932 [2]; 10 nM, time (day): 4)","growth inhibition by drug alone (U-2932 [2]; 10 nM, time (day): 5)","growth inhibition by drug alone (U-2932 [2]; 10 nM, time (day): 6)","growth inhibition by drug alone (U-2932 [2]; 1000 nM, time (day): 3)","growth inhibition by drug alone (U-2932 [2]; 1000 nM, time (day): 4)","growth inhibition by drug alone (U-2932 [2]; 1000 nM, time (day): 5)","growth inhibition by drug alone (U-2932 [2]; 1000 nM, time (day): 6)","growth inhibition by drug alone (RIVA [3]; 10 nM, time (day): 3)","growth inhibition by drug alone (RIVA [3]; 10 nM, time (day): 4)","growth inhibition by drug alone (RIVA [3]; 10 nM, time (day): 5)","growth inhibition by drug alone (RIVA [3]; 10 nM, time (day): 6)","growth inhibition by drug alone (RIVA [3]; 100 nM, time (day): 3)","growth inhibition by drug alone (RIVA [3]; 100 nM, time (day): 4)","growth inhibition by drug alone (RIVA [3]; 100 nM, time (day): 5)","growth inhibition by drug alone (RIVA [3]; 100 nM, time (day): 6)","growth inhibition by drug plus 177Lu-lilotomab satetraxetan (U-2932 [4]; 10 nM, time (day): 3)","growth inhibition by drug plus 177Lu-lilotomab satetraxetan (U-2932 [4]; 10 nM, time (day): 4)","growth inhibition by drug plus 177Lu-lilotomab satetraxetan (U-2932 [4]; 10 nM, time (day): 5)","growth inhibition by drug plus 177Lu-lilotomab satetraxetan (U-2932 [4]; 10 nM, time (day): 6)","growth inhibition by drug plus 177Lu-lilotomab satetraxetan (U-2932 [4]; 1000 nM, time (day): 3)","growth inhibition by drug plus 177Lu-lilotomab satetraxetan (U-2932 [4]; 1000 nM, time (day): 4)","growth inhibition by drug plus 177Lu-lilotomab satetraxetan (U-2932 [4]; 1000 nM, time (day): 5)","growth inhibition by drug plus 177Lu-lilotomab satetraxetan (U-2932 [4]; 1000 nM, time (day): 6)","growth inhibition by drug plus 177Lu-lilotomab satetraxetan (RIVA [1]; 10 nM, time (day): 3)","growth inhibition by drug plus 177Lu-lilotomab satetraxetan (RIVA [1]; 10 nM, time (day): 4)","growth inhibition by drug plus 177Lu-lilotomab satetraxetan (RIVA [1]; 10 nM, time (day): 5)","growth inhibition by drug plus 177Lu-lilotomab satetraxetan (RIVA [1]; 10 nM, time (day): 6)","growth inhibition by drug plus 177Lu-lilotomab satetraxetan (RIVA [1]; 100 nM, time (day): 3)","growth inhibition by drug plus 177Lu-lilotomab satetraxetan (RIVA [1]; 100 nM, time (day): 4)"
CN1CC[C@H](c2c(O)cc(O)c3c(=O)cc(-c4ccccc4Cl)oc23)[C@H](O)C1 [Flavopiridol hydrochloride],0.704,0.72,–,–,–,–,–,–,–,–,–,–,–,–,–,–,–,–,–,–,–,–,–,–,–,–,–,–,–,–,–,–
CN(C)C/C=C/C(=O)Nc1cc2c(Nc3ccc(F)c(Cl)c3)ncnc2cc1O[C@H]1CCOC1 [Afatinib (BIBW2992)],–,–,0.0755,0.0672,0.0124,-0.039,0.0101,0.0989,0.0569,0.0902,0.0532,-0.016,-0.0806,-0.333,-0.091,-0.147,-0.146,-0.262,0.0397,0.0532,0.0798,0.0941,-0.123,0.0652,0.0526,0.121,–,–,–,–,–,–
CCOc1ccc(Cc2cc([C@@H]3O[C@H](CO)[C@@H](O)[C@H](O)[C@H]3O)ccc2Cl)cc1 [Dapagliflozin],–,–,0.142,0.11,-0.0277,-0.0754,0.0652,0.0655,0.0265,-0.143,0.0261,0.0489,-0.0941,-0.357,-0.159,-0.0453,-0.0994,-0.161,0.0831,0.139,0.185,0.224,0.0836,0.124,0.161,0.282,–,–,–,–,–,–
CS(=O)(=O)CCNCc1ccc(-c2ccc3ncnc(Nc4ccc(OCc5cccc(F)c5)c(Cl)c4)c3c2)o1 [Lapatinib Ditosylate (Tykerb)],–,–,0.0817,0.081,0.00227,-0.0646,0.0164,0.0506,-0.0238,-0.169,-0.0232,0.00959,-0.0719,-0.295,-0.283,-0.179,-0.183,-0.291,0.108,0.154,0.199,0.225,0.0709,0.127,0.153,0.277,–,–,–,–,–,–
Cc1oc(S(=O)(=O)N2CCCCC2)cc1NC(=O)Nc1ccccc1,–,–,0.104,0.0184,-0.0595,-0.0798,-0.0127,0.0108,-0.117,-0.249,0.0245,0.075,-0.0191,-0.188,0.0283,0.0927,0.052,-0.0369,0.0412,0.101,0.11,0.174,-0.0876,0.0154,-0.000234,0.0155,–,–,–,–,–,–
Oc1cccc(-c2nc(N3CCOCC3)c3oc4ncccc4c3n2)c1,–,–,0.191,0.128,-0.0145,-0.0687,0.836,0.879,0.891,0.894,0.135,0.0735,0.0557,-0.0131,0.762,0.695,0.667,0.585,0.125,0.138,0.171,0.231,0.633,0.625,0.627,0.655,–,–,–,–,–,–
COC(=O)c1ccc2c(C(=Nc3ccc(N(C)C(=O)CN4CCN(C)CC4)cc3)c3ccccc3)c(O)[nH]c2c1 [BIBF1120 (Vargatef)],0.366,0.375,-0.0536,-0.0365,-0.0213,0.0413,-0.121,-0.0853,-0.113,-0.173,-0.119,-0.148,-0.188,-0.27,-0.285,-0.322,-0.347,-0.414,-0.06,-0.0397,-0.00235,0.146,-0.172,-0.0703,-0.0418,-0.00489,0.292,0.437,0.461,0.479,0.251,0.362
NC(=O)c1ccc(I)c([N+](=O)[O-])c1 [Iniparib (BSI-201)],0.516,0.523,-0.0132,-0.0395,-0.0441,-0.012,-0.105,-0.0771,-0.0716,-0.0297,-0.235,-0.257,-0.288,-0.389,-0.378,-0.352,-0.395,-0.471,-0.0638,-0.00415,0.0467,0.129,-0.0685,-0.00507,0.0384,0.191,0.437,0.491,0.504,0.513,0.436,0.495
Nc1nc(Nc2ccc(S(N)(=O)=O)cc2)nn1C(=O)c1c(F)cccc1F,0.611,0.599,0.0686,0.0712,0.0243,-0.028,0.297,0.39,0.398,0.477,0.09,-0.0123,-0.071,-0.232,-0.0601,-0.0559,-0.0832,-0.218,0.0456,0.07,0.0808,0.137,0.452,0.614,0.661,0.719,0.373,0.516,0.536,0.556,0.486,0.6
